# Assay outcomes as filed in PubChem BioAssay.
# Compounds with a hit are over-represented: about 1.2% of the library has one in this group of screens.
# RGS4-Gao reg: modulators of RGS4 binding to Galphao, primary screen, biochemical, multiplexed bead flow cytometry; Guanine nucleotide-binding protein G(o) subunit alpha (Homo sapiens), P09471; actives lie on both sides; binding response (% of control), % at 10 µM; actives 0.33% (n = 220,000); in the data active means binding response below about 49% or above about 150%; inactive means in between;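 further: fluorescent Galphao activated with aluminum fluoride binding bead-coupled RGS4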
# Target sequence (P09471 whole entry, looked up): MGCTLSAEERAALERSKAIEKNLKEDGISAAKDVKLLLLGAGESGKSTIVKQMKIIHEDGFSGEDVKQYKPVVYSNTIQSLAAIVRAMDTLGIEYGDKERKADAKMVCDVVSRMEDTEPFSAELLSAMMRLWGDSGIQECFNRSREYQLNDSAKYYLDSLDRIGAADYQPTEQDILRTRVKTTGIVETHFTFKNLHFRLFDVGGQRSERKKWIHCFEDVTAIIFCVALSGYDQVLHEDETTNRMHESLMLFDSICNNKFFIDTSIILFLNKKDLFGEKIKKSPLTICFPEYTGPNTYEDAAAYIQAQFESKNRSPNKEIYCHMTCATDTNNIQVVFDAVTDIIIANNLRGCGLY
# GSH bead fluor: compound fluorescence on glutathione beads, profiling panel, artefact control, biophysical, 488/530 nm, flow cytometry | fluorescence (KMESF) at 10 µM | GSH beads flow cytometry, compound fluorescence 488/530 nm; stronger effect = higher value | AID 1776, 2009 | actives 0.25% (n = 190,000); in the data active means fluorescence above about 89;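 further: glutathione beads carrying GST-tagged Bcl family fusion proteins plus one bare bead set; values are compound well signal with DMSO vehicle wells as background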
# Avidin fluor: green autofluorescence of compounds with avidin beads – biophysical, 488/530 nm, flow cytometry, artefact control, profiling panel; compound fluorescence 488/530 nm; stronger effect = higher value; fluorescence (KMESF) at 10 µM; actives 0.38% (n = 220,000); in the data active means fluorescence above about 47
# RGS8-Gao: RGS8-Galphao binding modulators, primary screen, biochemical, multiplexed bead flow cytometry; actives lie on both sides; response (percent of control binding), % at 10 µM; actives 0.34% (n = 220,000); AID 1423, 2008; in the data active means response below about 60% or above about 140%; inactive means in between;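 further: Galphao activated as the GDP aluminium fluoride complex binding bead-coupled RGS8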
# RGS16-Gao: modulators of RGS16 binding to Galphao, primary screen, biochemical, human proteins, multiplexed bead flow cytometry; Regulator of G-protein signaling 16 (Homo sapiens) + Guanine nucleotide-binding protein …; actives 0.38% (n = 220,000); bead-based flow cytometry RGS16-Galphao binding, fluorescence; actives lie on both sides; binding response (% of control), % at 10 µM;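 further: Galphao activated by GDP with aluminum fluoride before binding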
# Target sequence (O15492 whole entry, looked up): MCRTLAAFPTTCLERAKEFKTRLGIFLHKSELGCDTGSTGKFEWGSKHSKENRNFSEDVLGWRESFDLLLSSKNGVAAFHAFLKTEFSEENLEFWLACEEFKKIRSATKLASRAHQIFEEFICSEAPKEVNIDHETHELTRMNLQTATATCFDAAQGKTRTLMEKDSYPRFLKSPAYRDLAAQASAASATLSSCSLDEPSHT
# Target sequence (P09471 whole entry, looked up): as the sequence (P09471 whole entry, looked up) above
# RGS7-Gao reg: RGS7-Galphao binding modulators, primary screen, biochemical, multiplexed bead flow cytometry; actives lie on both sides; binding response (% of control), % at 10 µM; actives 0.35% (n = 220,000); AID 1439, 2008; in the data active means binding response below about 49% or above about 150%;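 further: fluorescent Galphao held in activated GDP-AlF4 state binding bead-coupled RGS7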
# RGS4-Gao HTS: modulators of RGS–Galpha-o binding, primary screen, biochemical, multiplexed beads, flow cytometry, RGS4/7/8/16/19; shares compounds with RGS16-Gao; multiplexed bead flow cytometry; RGS4–Galpha-o binding response, % at 10 µM; actives 99% (n = 1,600); AID 1504, 2009;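 further: fluorescently labeled Galpha-o bound to GDP with aluminium fluoride binding biotinylated RGS beads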
# Avidin counter: disruption of biotin probe capture by avidin, counter-screen for RGS protein interaction modulators, biochemical, flow cytometry, bead-based | shares compounds with RGS16-Gao | 1,700 tested, under 10 active | inhibition, % at 10 µM | AID 1783, 2009 | streptavidin beads, fluorescein-biotin binding;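 active means inhibition above 50%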;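 further: median green fluorescence of gated singlet beads compared with DMSO control wells; 0% = DMSO wells and 100% = complete loss of bead fluorescence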
# RGS8-Gao confirm: RGS8-Galphao binding modulators, confirmation, biochemical, multiplexed bead flow cytometry, single concentration; bead-based flow cytometry RGS8-Galphao binding, fluorescence; actives lie on both sides; AID 1836, 2009; binding response (% of control), % at 10 µM; shares compounds with RGS16-Gao; actives 3% (n = 1,700); in the data active means binding response below about 72% or above about 130%; inactive means in between;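 further: Galphao activated as GDP AlF4 complex before binding bead RGS8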
# RGS7-Gao confirm: RGS7-Galphao binding modulators, confirmation, biochemical, multiplexed bead flow cytometry, single concentration | shares compounds with RGS16-Gao | bead-based flow cytometry RGS7-Galphao binding; actives lie on both sides | response (percent of control binding), % at 10 µM | actives 7.8% (n = 1,700) | AID 1837, 2009; in the data active means response below about 75% or above about 130%; inactive means in between;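 further: fluorescent Galphao activated with GDP and aluminum fluoride binding bead-coupled RGS7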
# RGS16-Gao single: modulators of RGS16-Galphao protein binding, confirmation, biochemical, single concentration, multiplexed bead flow cytometry | shares compounds with RGS16-Gao | bead-based flow cytometry; actives lie on both sides | response (% of control binding), % at 10 µM | actives 4% (n = 1,700); in the data active means response below about 74% or above about 130%; inactive means in between;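 further: Galphao activated as the GDP aluminium fluoride complex binding bead-coupled RGS16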
# RGS4-Gao single: modulators of RGS4-Galphao protein binding, confirmation, biochemical, single concentration, multiplexed bead flow cytometry | shares compounds with RGS16-Gao | actives lie on both sides | binding response (% of control), % at 10 µM | actives 4% (n = 1,700) | AID 1840, 2009; in the data active means binding response below about 74% or above about 130%; inactive means in between
# RGS19-Gao conf: regulators of RGS19-Galphao binding, confirmation, biochemical, single point, multiplexed bead flow cytometry; shares compounds with RGS16-Gao; bead-based flow cytometry RGS19-Galphao binding; actives lie on both sides; response (percent of control binding), % at 10 µM; actives 5% (n = 1,700); AID 1841, 2009; in the data active means response below about 50% or above about 160%; inactive means in between;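 further: 100% = no compound control and 0% = blank background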
# An asterisk follows results filed as active; i = inactive; ? = inconclusive; · = no result shown; [ ] = another dose, or the depositor's remark. Unless noted, how the calls were made is not given here.
SMILES,RGS4-Gao reg,GSH bead fluor,Avidin fluor,RGS8-Gao,RGS16-Gao,RGS7-Gao reg,Avidin counter,RGS8-Gao confirm,RGS7-Gao confirm,RGS16-Gao single,RGS4-Gao single,RGS19-Gao conf,others
Cc1ccc(NC(=O)CSc2nc3ccccc3c(=O)n2CCCN2CCCCC2)cc1Cl,114.8,5,9,148.8*[activator],300.3,121.2,0.7,100.6,61.5*,86.6,71.5*,71.8,RGS4-Gao HTS=114.8*
CC(=O)Nc1cccc(-n2nnc(SCC(=O)N(C)c3ccccc3)n2)c1,102.3,·,3,100.0,102.3,?,·,·,·,·,·,·,
COC(=O)c1nc2n(n1)C(c1ccc(OC)c(OC)c1)C(C(=O)OC1CCCCC1)=C(C)N2 (stereo unspecified),81.9,54,2,87.9,-38.1*,88.3,1.3,102.9,100.2,97.4,101.6,92.8,RGS4-Gao HTS=81.9*
O=C1CSC(=S)N1Cc1cccnc1,103.5,65,8,97.4,100.9,99.8,·,·,·,·,·,·,
Nc1nc(N2CCOCC2)nc(N(c2ccccc2)c2ccccc2)n1,100.6,19,7,101.7,99.9,98.1,·,·,·,·,·,·,
CC(=O)c1ccc(S(=O)(=O)N2Cc3ccccc3CC2C(=O)O)cc1 (stereo unspecified),104.0,·,3,103.7,101.8,?,·,·,·,·,·,·,
CC1(CC(=O)N/N=C/c2ccc(-c3cccc(C(F)(F)F)c3)o2)OCCO1,169.4*[activator],10,254*,115.1,204.2*[activator],261.7*[activator],-0.4,98.8,98.8,100.2,102.1,108.5,
COc1ccc(-c2cc(C(=O)Nc3cc(S(=O)(=O)N4CCOCC4)ccc3N3CCOCC3)c3ccccc3n2)cc1,100.9,13,11,98.4,100.7,?,·,·,·,·,·,·,
COc1ccc(-c2cc(C(F)(F)F)c(C#N)c(SCC(=O)Nc3ccccc3C#N)n2)cc1,256.5*[activator],71,49*,121.5,468.6,152.6*[activator],-0.4,101.7,88.9,100.0,92.3,114.3,
C=C(C)CCC1(C)NC(=O)N(c2ccccc2)N1 (stereo unspecified),41.3*,·,1,78.8,52.0,?,-0.5,96.9,95.3,96.3,96.1,93.3,
CCN(C(=O)CN1CCN(S(=O)(=O)c2cc(Cl)ccc2Cl)CC1)c1c(N)n(Cc2ccccc2)c(=O)[nH]c1=O,93.7,9,13,96.2,100.9,89.0,·,·,·,·,·,·,
COc1ccc(NC(=O)CSc2nnc(CNC(=O)COc3ccc(Cl)cc3)o2)c(OC)c1,104.8,14,38,104.0,103.7,105.7,·,·,·,·,·,·,
CC1CCc2nc(NC(=O)CCSc3ccccc3)sc2C1 (stereo unspecified),78.7,20,5,69.9,20.3*,78.8,2.3,101.7,102.0,102.4,102.2,107.6,RGS4-Gao HTS=78.7*
c1ccc(Cn2cnc3ccccc32)cc1,33.0*,13,8,35.2*,26.4,33.9*,-1.1,108.5,116.1,113.1,114.6,112.4,
COc1ccc(CNC(=O)c2c(F)c(F)c(F)c(F)c2F)cc1,93.2,12,6,58.1*,97.1,51.2,0.0,98.8,92.2,100.0,96.7,91.1,RGS4-Gao HTS=93.2*
CCNC(=S)Nc1cc(OCC)c(NC(=O)c2cccs2)cc1OCC,43.5*,6,7,61.5,50.2,36.1*,-1.8,101.0,100.2,101.0,100.5,95.4,
CCCn1nc(NC(=O)c2cccs2)c2cc3cccc(C)c3nc21,104.8,·,5,101.0,101.0,?,·,·,·,·,·,·,
CCn1c(SCC(=O)N2CCCC(C)C2)nnc1-c1ccc(S(=O)(=O)N2CCN(C)CC2)cc1 (stereo unspecified),·,40,·,·,·,·,0.1,99.4,96.8,95.9,98.1,99.8,
O=C1c2ccccc2C(=O)N1CCCCN(C(=O)c1cc([N+](=O)[O-])cc([N+](=O)[O-])c1)c1ccc(Cl)cc1,90.9,5,10,70.9,15.6*,88.7,i,102.3,102.2,110.4,103.9,120.3,RGS4-Gao HTS=90.9*
CC(=O)Nc1ccc(NC(=S)Nc2ccc(F)cc2)cc1,98.5,10,8,101.8,101.6,?,·,·,·,·,·,·,
COc1ccc(OC)c(NC(=O)Nc2nnc(N3CCC(C)CC3)s2)c1,40.1*,13,3,58.4*,40.2,42.7*,-0.1,109.4,108.2,117.6,105.7,107.9,
Cn1cc(S(=O)(=O)CC(=O)Nc2ccc3c(c2)OCO3)c2ccccc21,367.3*[activator],91*,194*,97.5,115.3,274.6*[activator],-1.1,99.9,103.2,103.5,102.2,87.0,
CCCCn1nc2cc(C(=O)NCCc3cccs3)ccc2c1OCC,100.2,54,7,100.6,97.6,100.5,·,·,·,·,·,·,
COCCN=C1NC(=O)C(CC(=O)Nc2cccc(Cl)c2C)S1 (stereo unspecified),101.2,32,7,97.5,91.3,99.9,·,·,·,·,·,·,
O=C(Cn1nnc(-c2cc(C(F)(F)F)cc(C(F)(F)F)c2)n1)NNC(=S)Nc1ccc(Cl)cc1,185.0*[activator],·,5,145.4*[activator],169.0,?,-0.2,103.1,108.4,106.1,107.9,97.6,
